Holding throughout (type): functional
The target of assay [1] is Solute carrier family 2, facilitated glucose transporter member 1 (Homo sapiens) (UniProt P11166). The experiment in a line: ST_JUDE_LEISH: Cytotoxicity at 2uM final concentration against transgenic Leishmania Mexicana promastigotes LmGLUT1 that are glucose transport deficient and complemented with the human glucose transporter GLUT1. Activity is measured by DNA content using SYBR green in vitro.

The target in assay [2] is Hexose transporter 1 (Plasmodium falciparum) (UniProt O97467). Kind of assay: ST_JUDE_LEISH: Cytotoxicity at 2uM final concentration against transgenic Leishmania Mexicana promastigotes LmPfHT that are glucose transport deficient and complemented with the Plasmodium falciparum hexose transporter. Activity is measured by DNA content using SYBR green in vitro.
Assay [3] has as its target Glucose transporter (Leishmania mexicana) (UniProt O61059). Kind of assay: ST_JUDE_LEISH: Cytotoxicity at 2uM final concentration against transgenic Leishmania Mexicana promastigotes LmGT2 that are glucose transport deficient and complemented with the L. Mexicana glucose transporter 2. Activity is measured by DNA content using SYBR green in vitro.

In general, inhibition refers to the change of the read-out against control, counted positive when it falls.

Chain of Solute carrier family 2, facilitated glucose transporter member 1 (Homo sapiens) (P11166 whole entry): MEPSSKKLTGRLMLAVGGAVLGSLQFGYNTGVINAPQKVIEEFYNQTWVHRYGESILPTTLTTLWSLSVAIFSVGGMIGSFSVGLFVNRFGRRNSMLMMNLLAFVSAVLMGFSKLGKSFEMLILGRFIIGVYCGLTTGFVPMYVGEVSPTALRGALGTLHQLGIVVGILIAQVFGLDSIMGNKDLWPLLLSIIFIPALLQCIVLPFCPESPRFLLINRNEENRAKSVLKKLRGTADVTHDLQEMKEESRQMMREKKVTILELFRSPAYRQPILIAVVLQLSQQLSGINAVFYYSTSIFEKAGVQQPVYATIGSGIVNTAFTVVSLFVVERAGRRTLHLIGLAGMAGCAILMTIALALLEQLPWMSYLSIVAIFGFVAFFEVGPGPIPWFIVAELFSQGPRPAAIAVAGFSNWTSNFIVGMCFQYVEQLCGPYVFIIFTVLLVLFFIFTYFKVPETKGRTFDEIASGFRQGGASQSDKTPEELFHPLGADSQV

For `O=C(NCc1ccccc1)c1ncn(CCCN2CCC(N3CCCC3)CC2)c1-c1ccc(Cl)c(Cl)c1`, the inhibition in assay [1] was -1.45%; in assay [2], -1.01%; in assay [3], -1.08%.

For `Nc1cccc(CNCc2cccc(-c3csc(-c4nc5ccccc5[nH]4)c3)c2)c1`, the inhibition was found to be 2.32% in assay [1], 2.29% in assay [2] and 1.68% in assay [3].

Consider `O=C(N[C@@H](Cc1ccccc1)C(=O)O)c1cc(-c2ccc(F)cc2)no1.O=C(N[C@@H](Cc1ccccc1)C(=O)O)c1conc1-c1ccc(F)cc1`, for which the inhibition in assay [1] is 9.87%; in assay [2], 6.76%; in assay [3] it was 6.74%.

Consider `CN(C)CC1CCCN1Cc1ccccc1-c1cnn(C)c(=O)c1Oc1cccc(C#N)c1` (stereo not drawn), for which the inhibition was found to be 1.03% in assay [1], 1.03% in assay [2] and 3.52% in assay [3].

For `COc1ccc(-c2ccc(NC(=O)c3ccc(C#N)cc3)cc2)cc1CN1CCC(O)CC1`, the inhibition was -0.1% in assay [1], -0.59% in assay [2] and -0.53% in assay [3].

With `O=C(Cn1c(CCc2cccc(F)c2F)nc(=O)c2cccnc21)N(Cc1ccc(-c2ccc(C(F)(F)F)cc2)cc1)C1CCN(C2CCSCC2)CC1`, the figures for the inhibition in assay [1], in assay [2] and in assay [3] were 3.24%, 4.36% and 0.42%, respectively.

With `COc1ccc2nccc(N3CCC(CCNCc4ccc5c(n4)NC(=O)CO5)CC3)c2n1`, the inhibition in assay [1] turned out to be 0.66%; in assay [2] it was 0.67%; in assay [3], 1.8%.

Consider `CC(C)(C)c1ccc(CNC(=O)c2cc(CNC3CCNCC3)ccc2O)cc1`, for which the inhibition was 1.45% in assay [1], 1.01% in assay [2] and 0.22% in assay [3].

For `CC(=NNC(S)=Nc1ccccc1Cl)c1ccccn1`, the figures for the inhibition in assay [1], in assay [2] and in assay [3] were 18.6%, 19.6% and 12.2%, respectively.

On to `O=C(Nc1ccc(-c2nc3ccccc3[nH]2)cc1)C1CCCN(C2CCC2)C1` (stereo not drawn), for which the inhibition was 19.8% in assay [1], 14.7% in assay [2] and 8.04% in assay [3].

Take `Cc1nnsc1C(=O)Nc1ccc(-c2ccc(-c3nc4ccccc4[nH]3)s2)cc1`: the inhibition in assay [1] was 4.65%; in assay [2] it was 1.4%; in assay [3], 1.47%.

Consider `Cc1cccc2nc(-c3ccc(-c4cccc(CNCC5CCCO5)c4)cc3)[nH]c12` (stereo not drawn), for which the figures for the inhibition in assay [1], in assay [2] and in assay [3] were 12.7%, 10.1% and 8.96%, respectively.

Turning to `CCC(CN1C(=N)NC(c2ccccc2)(c2ccccc2)C1=O)c1ccccc1` (stereo not drawn), the inhibition in assay [1] is -0.75%; in assay [2], -2.3%; in assay [3], 0.9%.

On to `CN(C)C(CNC(=O)c1cc(-c2ccncc2)c(-c2ccc(NC(=O)Nc3cccc(Cl)c3)cc2)o1)c1ccccc1` (stereo not drawn), for which the inhibition is 1.5% in assay [1], 2.82% in assay [2] and 0.81% in assay [3].

In the case of `O=C(N[C@@H](Cc1ccccc1)C(=O)NCCN1CCCCC1)c1ccc(O)c(-c2ccc(Cl)c(Cl)c2)c1`, the results for the inhibition in assay [1], in assay [2] and in assay [3] were 1.95%, 3.59% and 0.78%, respectively.

Turning to `O=C(CCC1CCCCC1)NCCNc1cccc2ccccc12`, the values for the inhibition in assay [1], in assay [2] and in assay [3] were -0.06%, -0.34% and -3.97%, respectively.

As for `NC(=O)c1cccc(-n2ccc3cc(CNC4Cc5ccccc5C4)ccc32)c1`, the inhibition in assay [1] came to 21.9%; in assay [2] it was 26.2%; in assay [3] it was 8.72%.

For `COc1ccc(C(=O)N[C@@H](CC(C)C)C(=O)N[C@H](/C=N/NC(=O)c2ccccc2)CCc2ccccc2)cc1OCCN1CCOCC1`, the inhibition in assay [1] is -0.43%; in assay [2] it was 3.34%; in assay [3], 6.8%.

For the compound `CCN(CC)CCOc1c(Cl)cc(Cl)cc1CNCCCNc1cc(=O)c2ccccc2[nH]1`, the figures for the inhibition in assay [1], in assay [2] and in assay [3] were 0.34%, 1.03% and 4.06%, respectively.

With `COc1ccc(CN2CCCC(Nc3ccc(F)c(F)c3)C2)c(O)c1` (stereo not drawn), the inhibition in assay [1] is 2.58%; in assay [2], 1.39%; in assay [3] it was 3.1%.

Turning to `Cc1ccc(CNC(=O)[C@H](CC(C)C)Nc2cc(C)nc(NCC3CCCCC3)n2)cc1`, the values for the inhibition in assay [1], in assay [2] and in assay [3] were 11.2%, 9.15% and 9.26%, respectively.

With `CCCCCCCNc1cc(C)nc2ccc(OC)cc12`, the inhibition in assay [1] is 16.5%; in assay [2] it was 9.23%; in assay [3], 12.4%.

For the compound `O=C(NCc1cccc(F)c1)Nc1ccc(-c2cccc(-c3nc4cc(F)ccc4[nH]3)c2)cc1`, the inhibition in assay [1] turned out to be 1.98%; in assay [2], 1.08%; in assay [3] it was 6.08%.

Turning to `CN1CCN(CCCN(Cc2csc(-c3ccc(CNCc4ccccc4)cc3)n2)C(=O)Nc2cccc(Cl)c2)CC1`, the inhibition in assay [1] was 1.91%; in assay [2], -0.25%; in assay [3], 2.48%.

For `COc1cc(OC)c(NC(=O)COc2ccc(C)cc2)cc1Cl`, the inhibition turned out to be 1.6% in assay [1], 1.59% in assay [2] and 3.07% in assay [3].

`C=C[C@H]1CN(CCCCCCC)CC[C@H]1CCN(C)c1ccnc2ccc(OC)cc12`: the inhibition in assay [1] stood at 1.17%; in assay [2], 2.44%; in assay [3], 2.13%.

In the case of `Cc1nc2nc(N)nc(N)c2c(C)c1Cc1ccc(C(N)=O)cc1`, the inhibition was found to be 1.68% in assay [1], 1.64% in assay [2] and 0.21% in assay [3].

For the compound `COc1ccc(OCC(O)CN(Cc2ccccc2OC)C(=O)Nc2ccc(Br)cc2)cc1` (stereo not drawn), the inhibition in assay [1] was 6.41%; in assay [2], 4.6%; in assay [3], 1.1%.

As for `COc1ccc(Cn2c(Nc3cccc(C(F)(F)F)c3)nc3cc(C(=O)NCCCN(C)C)ccc32)cc1Cl`, the figures for the inhibition in assay [1], in assay [2] and in assay [3] were 0.66%, 0.55% and -1.19%, respectively.

Regarding `CC(C)(C)OC(=O)N(Cc1cc(-n2nnnc2C(F)(F)F)ccc1O)[C@H]1CCCN(C(=O)OC(C)(C)C)[C@H]1c1ccccc1`, the inhibition in assay [1] is -0.38%; in assay [2], -2.92%; in assay [3], -3.2%.

Regarding `COc1ccc(-c2csc(NC(=O)CCC(=O)O)n2)cc1OC`, the inhibition was 0.77% in assay [1], 1.36% in assay [2] and 3.83% in assay [3].

Regarding `COc1ccc2nccc(N3CCN(CCNCc4ccc5c(n4)NC(=O)CS5)CC3)c2c1`, the inhibition in assay [1] stood at 1.43%; in assay [2], 0.73%; in assay [3], 0.44%.

Turning to `CC(C)CCNC(=O)C1Cc2c([nH]c3cc(Cl)ccc23)C2(CCN(CCc3ccccc3)CC2)N1` (stereo not drawn), the results for the inhibition in assay [1], in assay [2] and in assay [3] were 1.75%, 2.24% and 0.76%, respectively.

Regarding `Cc1ccc(NC(=O)Nc2ccc(I)c(OCCN(C)C)c2)cc1Cl`, the inhibition in assay [1] worked out at 10.6%; in assay [2] it was 7.2%; in assay [3], 5.01%.

As to `O=C(/C=C/c1ccc(Cl)c(Cl)c1)NCCCCCN1CCCC(CCCNC(=O)Nc2ccc(C(F)(F)F)cc2)C1` (stereo not drawn), the inhibition worked out at 11.3% in assay [1], 9.28% in assay [2] and 5.82% in assay [3].

Turning to `CS(=O)(=O)c1ccc(CCNCc2ccc(-c3ccc(CN(C(=O)c4cccc(C#N)c4)C4CCN(Cc5ccccc5)CC4)cc3)nc2)cc1`, the inhibition in assay [1] stood at 5.06%; in assay [2], 4.14%; in assay [3], 5.74%.

The values are drawn from ChEMBL document CHEMBL3433997, “St. Jude Leishmania screening dataset” (2016).
